Results on seven compounds are retold here after PubChem BioAssay (Tox21).

Records with an inconclusive call do not appear. The source made the active and inactive calls. Unless noted, the call rests on the fitted dose curve.

Assay [1] can be described thus: Nuclear factor erythroid 2-related factor 2/antioxidant responsive element (Nrf2/ARE) small molecule agonists: luciferase reporter gene qHTS assay in human keratinocytes (AID 1919969). Further: nearly all actives have a fitted effect of over 35% in size. Further: potency means the concentration at half of the fitted maximal effect.
The target in assay [2] is Gonadotropin-releasing hormone receptor (Homo sapiens) (UniProt P30968). Briefly: Human gonadotropin-releasing hormone receptor (GnRHR) small molecule agonists, calcium flux assay in GnRHR-HEK293 cells (AID 1920063). Further: nearly all actives have a fitted effect of over 35% in size. Further: potency means the concentration at half of the fitted maximal effect. In a few lines: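 We seeded human GnRHR-expressing HEK293 cells for 18 hours, loaded them with calcium dye for an hour at 37 C, added test compounds, and recorded fluorescence intensity kinetically for three minutes.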
Sequence of Gonadotropin-releasing hormone receptor (Homo sapiens) (P30968 whole entry, looked up): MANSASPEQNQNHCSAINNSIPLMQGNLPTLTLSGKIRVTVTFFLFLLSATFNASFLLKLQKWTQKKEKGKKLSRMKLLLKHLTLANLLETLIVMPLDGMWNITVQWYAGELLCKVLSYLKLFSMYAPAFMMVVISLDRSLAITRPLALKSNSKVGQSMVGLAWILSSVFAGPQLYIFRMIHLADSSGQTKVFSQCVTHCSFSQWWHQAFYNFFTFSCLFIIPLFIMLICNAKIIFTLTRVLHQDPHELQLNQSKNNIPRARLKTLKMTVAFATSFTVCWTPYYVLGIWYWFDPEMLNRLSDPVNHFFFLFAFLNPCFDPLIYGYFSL

Assay [3] addresses KiSS-1 receptor (Homo sapiens) (UniProt Q969F8). In words: Human kisspeptin (KISS1R) small molecule agonists, calcium flux assay in KISS1R-HEK293 cells (AID 1920064; active means well fitted activation curve with a large enough effect in the repeat runs; further: potency means the concentration at half of the fitted maximal effect). In a few lines:
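Kinetic calcium assay, 1 s sampling over 3 min at Ex/Em 480/540, in HEK293 cells engineered with human KISS1R; compounds delivered in DMSO after 1 h dye loading.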

Assay [4] in a line: p53 small molecule agonists, cell-based qHTS assay with human liver microsomes (AID 1963577). In a few lines:
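Compounds act here after metabolic activation: human liver microsomes and NADPH, both at 0.5 mg/mL final, were co-added to p53RE-bla cells. Incubation ran 16 h at 37 C, followed by LiveBLAzer detection.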

Assay [5] in a line: p53 small molecule agonists, cell-based qHTS assay with rat liver microsomes (AID 1963578). The procedure, abridged:
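Read-out is beta-lactamase reporter fluorescence (LiveBLAzer, 2 h, room temperature, dark) in p53RE-bla cells treated 16 h at 37 C with compound, rat liver microsomes and NADPH, both 0.5 mg/mL final.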

The nature of assay [6]: p53 small molecule agonists, cell-based qHTS assay with human liver microsomes: qHTS cell viability counter screen (AID 1963579). Further: nearly all actives have a fitted effect of over 45% in size. The procedure, abridged:
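Cells carrying the p53 response-element beta-lactamase reporter are treated for 16 h at 37 C with test compounds in the presence of human liver microsomes and NADPH (both 0.5 mg/mL final); ATP-based CellTiter-Glo luminescence then reports viability.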

Assay [7] can be described thus: p53 small molecule agonists, cell-based qHTS assay: qHTS cell viability counter screen (AID 1963581). Further: nearly all actives have a fitted effect of over 45% in size. In a few lines: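 Following 5 h attachment, HCT-116 p53RE-bla cells took up compound for 16 h at 37 C; the reporter was read with B/G FRET substrate (2 h RT), and viability then via CellTiter-Glo ATP luminescence.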
Assay [8] is described as follows: p53 small molecule agonists, cell-based qHTS assay (AID 1963582; active means well fitted activation curve with a large enough effect in the signal ratio in the repeat runs, not every such curve was filed as active; the % refers to the signal ratio). The procedure, abridged:
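In this cell-based concentration-response screen, a p53 response element drives beta-lactamase; cells received DMSO-borne compounds after 5 h culture and were incubated a further 16 h before FRET substrate development.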

Assay [9] deals with 5-hydroxytryptamine receptor 2A (Homo sapiens) (UniProt P28223). Briefly: 5-hydroxytryptamine receptor 2A (HTR2A) small molecule agonists, cell-based qHTS assay (AID 1963587). Further: nearly all actives have a fitted effect of over 30% in size. Further: potency means the concentration at half of the fitted maximal effect. The procedure, abridged:
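CHO cells stably expressing human HTR2A, plated 18 h, loaded with calcium dye 1 h at 37 C. Agonist mode: compounds added and intracellular calcium fluorescence recorded kinetically for 2 min at 1 sec intervals.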

Assay [10] deals with Muscarinic acetylcholine receptor M1 (Homo sapiens) (UniProt P11229). In words: Cholinergic receptor muscarinic 1 (CHRM1) small molecule antagonists, cell-based qHTS assay (AID 1963588). Further: nearly all actives have a fitted effect of over 40% in size. In a few lines:
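CHRM1-CHO calcium-flux assay, antagonist mode. Cells were seeded 18 h, dye-loaded 1 h at 37 C and given compound for 5 min at RT, then acetylcholine was added at 50nM. FDSS fluorescence was read 3 min; 15 concentrations, three runs.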

Assay [11] has the same target. Briefly: Cholinergic receptor muscarinic 1 (CHRM1) small molecule agonists, cell-based qHTS assay (AID 1963589). Further: nearly all actives have a fitted effect of over 35% in size. The procedure, abridged: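 Measures agonist-induced intracellular calcium rise. Stable human CHRM1 CHO line, 1 h dye load at 37 C, compounds from DMSO, kinetic fluorescence read.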
Assay [12] in a line: cAMP Responsive Elements (CRE) small molecule agonists, cell-based qHTS assay (AID 1963590). In a few lines:
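A CRE-responsive beta-lactamase reporter in HEK 293T cells was used. Treatment ran 3 h at 37 C; detection used LiveBLAzer B/G FRET substrate for 2 h at room temperature.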

Assay [13] in a line: cAMP Responsive Elements (CRE) small molecule antagonists, cell-based qHTS assay (AID 1963591; active means well fitted inhibition curve with a large enough effect in the signal ratio in the repeat runs, not every such curve was filed as active; the % refers to the signal ratio). The procedure, abridged: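 HEK293T cells carrying a CRE-driven beta-lactamase reporter receive compound and NKH477 (0.25 uM final) for 3 h. Fluorescence from LiveBLAzer B/G FRET substrate is read after 2 h at room temperature.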
Assay [14] concerns the target Beta-2 adrenergic receptor (Homo sapiens) (UniProt P07550). Briefly: Adrenergic beta2 receptor (ADRB2) small molecule antagonists, cell-based qHTS assay (AID 1963592). Further: series mostly up to about 92 µM; nearly all actives have a fitted effect of over 50% in size. The procedure, abridged:
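Cells (CHO, stable ADRB2 overexpression) incubated 18-20hr at 37C; compounds added from DMSO; agonist mix (1nM isoproterenol, 100uM IBMX, 25uM Ro-20-1724) added; 0.5hr RT; d2-cAMP and anti-cAMP-cryptate added; 1hr RT; 665/615 nm read.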

Assay [15] has as its target D(2) dopamine receptor (Homo sapiens) (UniProt P14416). In words: Dopamine D2 receptor (DRD2) small molecule agonists, cell-based qHTS assay (AID 1963594). Further: nearly all actives have a fitted effect of over 35% in size. The procedure, abridged:
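HEK293 cells stably expressing human DRD2, pre-treated with PDE inhibitor Ro20-1724 (0.1 mM final) and compound 10 min at room temperature, then stimulated with NKH477 (200nM […]) for 30 min. cAMP read by HTRF (665/620 nm).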

For assay [16] the target is unchanged. Briefly: Dopamine D2 receptor (DRD2) small molecule antagonists, cell-based qHTS assay (AID 1963595; active means well fitted inhibition curve with a large enough effect in the signal ratio in the repeat runs, with a control signal flat; the % refers to the signal ratio). The procedure, abridged: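 In this cell-based antagonist screen, compounds act for 10 min at room temperature before a 30 min challenge with 12 nM quinpirole and 200 nM NKH477. cAMP is quantified by HTRF competition in DRD2-HEK293 cells containing 0.1 mM Ro20-1724.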

Assay [17] can be described thus: G protein-coupled receptor (GPCR) small molecule agonists, calcium flux assay: HEK293 wild type cell line counter screen (AID 1920065). In a few lines: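 Calcium-sensitive dye, loaded 1 h at 37 C into cells cultured 18 h, reports compound-evoked calcium release as fluorescence (Ex/Em 480/540), measured over 3 min. Agonist mode; 15-point titrations, triplicate.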

For assay [18], the target named is 5-hydroxytryptamine receptor 2A (Homo sapiens) (UniProt P28223). Briefly: 5-hydroxytryptamine receptor 2A (HTR2A) small molecule antagonists, cell-based qHTS assay (AID 1963586). Further: nearly all actives have a fitted effect of over 45% in size. In a few lines: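 Antagonist-mode intracellular calcium assay: DOI (4 nM) added after 5 min compound pre-incubation at room temperature to dye-loaded HTR2A-CHO cells. Fluorescence followed for 3 min, sampled every second.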
Sequence of 5-hydroxytryptamine receptor 2A (Homo sapiens) (P28223 whole entry, looked up): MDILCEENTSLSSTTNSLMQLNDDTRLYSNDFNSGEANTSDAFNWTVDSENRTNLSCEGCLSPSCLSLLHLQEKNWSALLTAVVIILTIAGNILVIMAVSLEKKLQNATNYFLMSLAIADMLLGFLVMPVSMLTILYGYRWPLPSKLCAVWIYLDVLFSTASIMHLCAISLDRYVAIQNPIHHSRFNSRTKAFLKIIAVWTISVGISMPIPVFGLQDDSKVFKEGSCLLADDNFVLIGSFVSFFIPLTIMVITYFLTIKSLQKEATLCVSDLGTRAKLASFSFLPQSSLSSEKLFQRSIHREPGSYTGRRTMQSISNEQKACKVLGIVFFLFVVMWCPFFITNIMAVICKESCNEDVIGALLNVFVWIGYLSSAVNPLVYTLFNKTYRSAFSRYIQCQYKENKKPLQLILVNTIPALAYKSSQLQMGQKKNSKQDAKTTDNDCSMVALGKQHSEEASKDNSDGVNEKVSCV

The nature of assay [19]: p53 small molecule agonists, cell-based qHTS assay with rat liver microsomes: qHTS cell viability counter screen (AID 1963580). Further: nearly all actives have a fitted effect of over 45% in size. The procedure, abridged:
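p53RE-bla HCT-116 cells were exposed 16 h at 37 C to compounds with rat liver microsomes (0.5 mg/mL) and NADPH (0.5 mg/mL). Viability was measured in the same wells as ATP content by CellTiter-Glo luminescence.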

In assay [20] the target is Beta-2 adrenergic receptor (Homo sapiens) (UniProt P07550). Briefly: Adrenergic beta2 receptor (ADRB2) small molecule agonists, cell-based qHTS assay (AID 1963593).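 Further: CHO cells stably overexpressing human ADRB2.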 The procedure, abridged: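 CHO cells stably over-expressing ADRB2 were plated overnight at 37C, then dosed with compounds plus a stimulation mix containing 100uM IBMX and 25uM Ro-20-1724 for 0.5hr at room temperature. cAMP was measured by HTRF competition, 1hr.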
Sequence of Beta-2 adrenergic receptor (Homo sapiens) (P07550 whole entry, looked up): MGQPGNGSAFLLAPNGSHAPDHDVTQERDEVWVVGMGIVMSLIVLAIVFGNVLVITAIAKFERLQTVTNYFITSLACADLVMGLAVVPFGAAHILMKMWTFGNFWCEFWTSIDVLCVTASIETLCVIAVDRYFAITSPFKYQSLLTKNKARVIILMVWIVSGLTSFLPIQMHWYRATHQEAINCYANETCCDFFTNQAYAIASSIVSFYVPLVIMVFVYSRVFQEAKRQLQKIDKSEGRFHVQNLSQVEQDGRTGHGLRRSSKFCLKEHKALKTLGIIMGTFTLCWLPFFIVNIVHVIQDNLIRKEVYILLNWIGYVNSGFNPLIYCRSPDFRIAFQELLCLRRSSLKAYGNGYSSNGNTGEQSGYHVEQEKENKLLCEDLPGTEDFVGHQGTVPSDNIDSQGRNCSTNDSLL

Sequence of D(2) dopamine receptor (Homo sapiens) (P14416 whole entry, looked up): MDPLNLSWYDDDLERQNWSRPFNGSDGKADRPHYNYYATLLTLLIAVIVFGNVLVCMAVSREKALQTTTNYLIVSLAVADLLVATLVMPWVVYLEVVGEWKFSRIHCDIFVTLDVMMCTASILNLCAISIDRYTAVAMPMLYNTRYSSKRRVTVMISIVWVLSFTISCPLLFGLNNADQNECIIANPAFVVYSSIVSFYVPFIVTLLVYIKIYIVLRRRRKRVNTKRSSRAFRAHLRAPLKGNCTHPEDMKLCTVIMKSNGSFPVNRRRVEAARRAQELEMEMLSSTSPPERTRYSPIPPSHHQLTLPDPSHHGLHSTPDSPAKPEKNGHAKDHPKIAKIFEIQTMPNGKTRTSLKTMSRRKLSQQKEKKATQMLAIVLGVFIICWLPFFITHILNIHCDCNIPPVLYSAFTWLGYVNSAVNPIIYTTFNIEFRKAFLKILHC
Sequence of KiSS-1 receptor (Homo sapiens) (Q969F8 whole entry, looked up): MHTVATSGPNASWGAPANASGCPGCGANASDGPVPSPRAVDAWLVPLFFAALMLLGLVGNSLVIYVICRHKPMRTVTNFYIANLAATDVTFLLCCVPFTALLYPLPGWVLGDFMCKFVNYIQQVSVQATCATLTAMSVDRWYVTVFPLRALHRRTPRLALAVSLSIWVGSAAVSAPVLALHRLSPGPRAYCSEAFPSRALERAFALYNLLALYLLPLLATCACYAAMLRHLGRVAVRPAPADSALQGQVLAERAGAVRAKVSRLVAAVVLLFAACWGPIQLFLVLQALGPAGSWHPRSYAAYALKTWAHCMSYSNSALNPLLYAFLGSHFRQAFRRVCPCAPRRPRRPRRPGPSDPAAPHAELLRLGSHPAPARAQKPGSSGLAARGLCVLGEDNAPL
Sequence of Muscarinic acetylcholine receptor M1 (Homo sapiens) (P11229 whole entry, looked up): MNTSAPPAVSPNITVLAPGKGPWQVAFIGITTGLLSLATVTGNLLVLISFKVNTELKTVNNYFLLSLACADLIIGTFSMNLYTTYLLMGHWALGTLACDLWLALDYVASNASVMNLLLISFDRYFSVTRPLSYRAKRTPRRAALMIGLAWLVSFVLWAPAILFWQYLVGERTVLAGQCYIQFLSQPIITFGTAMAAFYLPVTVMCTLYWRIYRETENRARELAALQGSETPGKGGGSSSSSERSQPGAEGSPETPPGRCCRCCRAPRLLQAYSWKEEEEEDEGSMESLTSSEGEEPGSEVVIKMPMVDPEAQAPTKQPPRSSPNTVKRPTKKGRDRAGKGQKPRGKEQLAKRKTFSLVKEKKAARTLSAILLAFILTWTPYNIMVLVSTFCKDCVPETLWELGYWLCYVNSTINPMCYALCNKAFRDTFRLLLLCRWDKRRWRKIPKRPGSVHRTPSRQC

In the case of `ClC1=C(Cl)C2(Cl)C(CBr)CC1(Cl)C2(Cl)Cl` (stereo not given), the Potency result in [1], in assay [2], in assay [3], in assay [4], in [5] and in [6] was “inactive” throughout. Further, the Potency result in assay [7], in assay [8], in [9], in assay [10], in assay [11] and in assay [12] was “inactive” in each case. The Potency result in [13], in [14], in [15] and in assay [16] was “inactive” in each case.

As for `CCCCC(O)(Cn1cncn1)c1ccc(Cl)cc1Cl` (stereo not given), the Potency entry in assay [1], in assay [3], in assay [17], in assay [4], in [5] and in assay [6] was “inactive” throughout. The Potency entry in assay [7], in assay [18], in [10], in assay [11] and in assay [15] was “inactive” each time.

As to `Nc1ccc(Cc2ccc(N)c(Cl)c2)cc1Cl`, the Potency entry in [1], in [3], in assay [17], in [4], in [5] and in assay [7] was “inactive” each time. The Potency result in assay [8], in [10], in assay [11], in assay [12], in assay [15] and in [16] was “inactive” in each case.

Turning to `S=C=NCc1ccccc1`, in [1], the Potency is 27.6 µM (active). The Potency result in assay [3], in [17], in [5], in assay [19], in assay [7] and in [8] was “inactive” throughout. Moreover, the Potency entry in assay [9], in assay [11], in assay [12], in assay [13], in assay [14] and in assay [15] was “inactive” each time. In addition, the Potency entry in [16] is “inactive”.

Consider `O=S1OC[C@@H]2[C@H](CO1)[C@]1(Cl)C(Cl)=C(Cl)[C@@]2(Cl)C1(Cl)Cl` (stereo not given in full), for which the Potency in assay [1] was 24.3 µM (active). In addition, the Potency entry in [2], in assay [17], in assay [4], in assay [5], in assay [19] and in [7] was “inactive” in each case. Moreover, the Potency entry in [18], in assay [9], in assay [10], in assay [11], in assay [14] and in [15] was “inactive” throughout.

Take `CN[C@@H](C)[C@H](O)c1ccccc1`: the Potency entry in [1], in assay [2], in assay [3], in assay [4], in [5] and in assay [19] was “inactive” throughout. In addition, the Potency result in assay [7], in [8], in [18], in [10], in assay [11] and in [12] was “inactive” each time. Also, the Potency result in assay [13], in [14], in [20] and in [16] was “inactive” each time.

Turning to `O=C(N[C@@H]1N=C(c2ccccc2F)c2cccc3c2N(CC3)C1=O)c1cc2ccccc2[nH]1`, the Potency result in [1], in assay [4], in assay [5], in [19], in [10] and in assay [11] was “inactive” in each case. Also, the Potency result in [12], in assay [13], in assay [20] and in [15] was “inactive” throughout. For the same compound, the Potency in [2] was 4.25 µM (active); in assay [3], 15.1 µM (active); in assay [9] it was 13.4 µM (active).
